Here are results for 46 compounds from PubChem BioAssay AID651710 (Broad Institute, 2012).

SMILES strings stand for the structures. Hit rate of the full screen: of about 360,000 compounds, about 1,600 (0.44%) were called active. What follows is part of a selection rich in actives, with near analogues and random picks from the rest. A number with no mark means an inactive call.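 Rule for the calls: active = every replicate showing at least 50% inhibition; inconclusive = mean inhibition at least 50% but not in every replicate; inactive = the rest.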

Sequence of DNA repair protein RAD52 homolog (Homo sapiens) (P43351 whole entry, looked up): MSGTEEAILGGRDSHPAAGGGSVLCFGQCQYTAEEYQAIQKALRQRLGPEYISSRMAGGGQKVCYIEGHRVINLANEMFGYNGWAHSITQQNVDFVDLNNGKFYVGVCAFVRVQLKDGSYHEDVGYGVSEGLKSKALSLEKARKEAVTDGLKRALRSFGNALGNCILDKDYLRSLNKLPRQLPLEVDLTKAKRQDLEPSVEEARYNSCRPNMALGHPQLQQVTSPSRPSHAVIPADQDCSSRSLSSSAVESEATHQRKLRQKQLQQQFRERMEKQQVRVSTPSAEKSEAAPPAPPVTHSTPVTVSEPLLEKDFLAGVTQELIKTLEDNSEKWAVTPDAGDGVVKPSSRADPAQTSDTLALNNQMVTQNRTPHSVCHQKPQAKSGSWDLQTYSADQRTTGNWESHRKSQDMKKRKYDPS

The experiment addresses DNA repair protein RAD52 homolog (Homo sapiens) (UniProt P43351). Kind of experiment: RAD52 DNA annealing inhibitors, primary screen, biochemical, FRET, single point, set 2 (AID 651710). The settings on record: recombinant RAD52 DNA annealing, FRET fluorescence; at 18.7 µM; stronger effect = higher value.
Take `O=C(C[C@@H]1C[C@@H]2c3cc(NC(=O)Nc4ccccc4F)ccc3O[C@@H]2[C@H](CO)O1)NCCc1ccccc1`: the inhibition is 2.98%. On to `COc1cccc(NC(=O)Nc2ccc3c(c2)C(=O)N(C)C[C@@H](OC)[C@H](C)CN(CC2CC2)[C@H](C)CO3)c1`, for which the inhibition was 58.2% (active). For `CCC1CCCCN1CCCNC(=O)c1cc2c(Cl)nc3ccccc3c2s1` (stereo unspecified) the value was 64.2% (active). As to `CC=Cc1ccc2n(c1=O)C[C@@H]1[C@@H](CO)[C@H](C(=O)NCC)[C@H]2N1CCC(F)(F)F` (mixture of isomers), the inhibition was 75.5% (active). As for `CC1=NNC(=O)C1CCC(=O)N/N=C\c1ccc(Cl)c(Cl)c1` (stereo unspecified), the inhibition was -0.875%. Turning to `Cc1cccc(N(C)C(=O)c2cc3c(=O)[nH]c4ccc(C)cc4c3s2)c1`, the inhibition is -6.65%. On to `O=C1CN(S(=O)(=O)c2ccccc2)C[C@H]2[C@H](c3ccc(C4=CCCC4)cc3)[C@@H](CO)N12`, for which the inhibition was -19.1%. For the compound `CCc1ccc(S(=O)(=O)NCC(O)COc2ccc(OC)cc2)cc1` (stereo unspecified), the inhibition is -8.48%. With `Cc1noc(C)c1S(=O)(=O)N(C)C[C@H]1Oc2ccc(NC(=O)CCN3CCOCC3)cc2CC(=O)N([C@H](C)CO)C[C@H]1C`, the inhibition is -2.41%. For `COc1ccccc1S(=O)(=O)N(C)C[C@H]1Oc2cc(C#CCC3CCCC3)ccc2S(=O)(=O)N([C@@H](C)CO)C[C@H]1C` the value was 9.21%; for `CCC1Oc2ccccc2N(CC(=O)NCCCN2CCN(CC)CC2)C1=O` (stereo unspecified), -5.96%. On to `Cc1c(CCO)sc[n+]1CC(=O)OC12CC3CC(CC(C3)C1)C2`, for which the inhibition was 9.07%. As to `CN1CCN(C2Cc3ccc(Cl)cc3Sc3ccc(F)cc32)CC1` (stereo unspecified), the inhibition was 54.5% (active).

For `CCN(CC)CCN(C(=O)c1ccc(N2C(=O)CCC2=O)cc1)c1nc2cc3c(cc2s1)OCO3`, the inhibition was 40.8%. Regarding `O=C(C[C@H]1CC[C@H](NC(=O)Nc2ccccc2F)[C@@H](CO)O1)NCc1ccccc1`, the inhibition is -8.56%. For the compound `CC(=O)N(C)C[C@@H]1Oc2cc(-c3ccncc3)ccc2S(=O)(=O)N([C@@H](C)CO)C[C@H]1C`, the inhibition is 3.3%. With `COc1ccc(S(=O)(=O)Nc2ccc3c(c2)C(=O)N([C@H](C)CO)C[C@@H](C)[C@H](CN(C)Cc2ccccc2)O3)cc1`, the inhibition is 12.7%. For `COc1cccc(CN2[C@H](CO)[C@@H]3c4ccccc4N(C(=O)c4ccncc4)C[C@@H]32)c1` the value was -8.72%; for `COCCNc1nc(NCc2ccc(NC(C)=O)cc2)c2sccc2n1`, -6.25%; for `CO[C@H]1CN(C)C(=O)c2cc(NC(=O)Nc3ccccc3)ccc2OC[C@@H](C)N(C(=O)Nc2c(C)noc2C)C[C@@H]1C`, 8.84%.

As to `C/C=C/c1ccc(C2[C@H]3CNC[C@@H]2N3Cc2cccc(F)c2)cc1` (stereo partly specified), the inhibition is 16.5%. Regarding `CN(C)CCN1CCN(c2cc(-c3cccc(Cl)c3)nc3ccnn23)CC1`, the inhibition is 91.4% (active). On to `O=C(NCCN1CCOCC1)c1cccc(S(=O)(=O)Nc2ccc(F)cc2)c1`, for which the inhibition is 2.89%. Turning to `CN(C)CC(=O)N1[C@H](CO)[C@@H](c2ccc(-c3cccc(C(=O)N(C)C)c3)cc2)[C@@H]1C#N`, the inhibition was -31.9%.

`C[C@@H]1CCCCO[C@H](CN(C)Cc2ccc(C(F)(F)F)cc2)[C@H](C)CN([C@H](C)CO)C(=O)c2cc(NC(=O)Nc3ccc(F)cc3)ccc2O1`: the inhibition was -10%.

As to `COc1ccccc1C(=O)Nc1ccc2c(c1)C(=O)N(C)C[C@@H](OC)[C@@H](C)CN(CC1CC1)[C@@H](C)CO2`, the inhibition is 14.3%. In the case of `COc1cccc(C(=O)Nc2ccc3c(c2)C(=O)N(C)C[C@@H](OC)[C@H](C)CN(C(=O)C2CCOCC2)[C@H](C)CO3)c1`, the inhibition was -0.027%. Take `O=C(NCCc1ccccn1)c1cc(-c2ccc(Cl)cc2)nc2ccccc12`: the inhibition was -15.9%. For `O=C(C[C@@H]1CC[C@@H]2[C@H](COC[C@@H](O)CN2S(=O)(=O)c2ccccc2)O1)NCC1CCCCC1`, the inhibition is 91% (active). Consider `C/C=C/c1ccc(C2[C@H]3CNC[C@@H]2N3Cc2cccc(OC)c2)cc1` (stereo partly specified), for which the inhibition was -8.08%. On to `COc1ccc(NC(=O)N(C)C[C@H]2Oc3ccc(NS(=O)(=O)c4ccc(F)cc4)cc3C(=O)N([C@@H](C)CO)C[C@@H]2C)cc1`, for which the inhibition was 15.8%.

In the case of `CC(=O)Nc1ccc(CNc2nc(NCCN(C)C)nc3cc(-c4ccccc4)sc23)cc1`, the inhibition was 98.5% (active). The result for `CO[C@H]1CN(C)C(=O)c2cc(NC(=O)NC(C)C)ccc2OC[C@H](C)N(C(=O)CN(C)C)C[C@H]1C` reads -12.8%; that for `CN(CC1CCCO1)S(=O)(=O)c1ccc(C(=O)Nc2ccc([N+](=O)[O-])cc2)cc1` (stereo unspecified), -8.13%. Turning to `CC(C)CC#Cc1ccc2c(c1)O[C@H](CN(C)S(=O)(=O)c1cccc(F)c1)[C@@H](C)CN([C@@H](C)CO)S2(=O)=O`, the inhibition was 10.9%. For `C[C@@H]1CCCCO[C@H](CN(C)Cc2ccccc2)[C@H](C)CN([C@H](C)CO)C(=O)c2cc(NS(=O)(=O)c3ccc(Cl)cc3)ccc2O1`, the inhibition is 53.1% (active). With `C[C@@H]1CN([C@@H](C)CO)C(=O)c2cc(NS(=O)(=O)c3cn(C)cn3)ccc2O[C@@H](C)CCCCO[C@H]1CN(C)S(=O)(=O)c1cccs1`, the inhibition is 99.3% (active).

For the compound `C[C@H](CO)N1C[C@H](C)[C@H](CN(C)Cc2ccc(C(F)(F)F)cc2)OCCCC[C@H](C)Oc2ccc(NS(=O)(=O)c3ccc(Cl)cc3)cc2C1=O`, the inhibition is 5.56%. For the compound `O=C(CN1CCOCC1)N[C@@H]1CC[C@H](CCNS(=O)(=O)c2ccccc2F)O[C@H]1CO`, the inhibition was -13.5%. For the compound `Cc1cc(N2CCN(C)CC2)nc2ccc(NC(=S)N3CCOCC3)cc12`, the inhibition was 46.4%.

Turning to `O=C(C1CCCC1)N1[C@H](CO)[C@H]2c3ccccc3N(S(=O)(=O)c3ccccc3)C[C@H]21`, the inhibition is -8.44%.

In the case of `C=CCNC(=O)[C@H]1[C@@H]2C(=O)O[C@@H](c3ccccc3)[C@@H](c3ccccc3)N2[C@@H](c2ccccc2OCCO)[C@]12C(=O)N(C(=O)OCCOC)c1ccc(C#Cc3ccc(OC)cc3)cc12`, the inhibition is -0.136%. For `CC(=O)c1cccc(-c2cnc3c(NC=O)cc(-c4ccc(N(C)C)cc4)cn23)c1`, the inhibition is -47.5%. The result for `N#Cc1ccc(-c2ccc(C3[C@H]4CNC[C@@H]3N4S(=O)(=O)c3ccccc3F)cc2)cc1` (stereo partly specified) reads 28.8%; that for `Cc1cc(N2CCOCC2)nc2ccc(NC(=S)N3CCN(Cc4ccccc4)CC3)cc12`, -21.2%; that for `COc1ccc(NC(=O)N(C)C[C@@H]2Oc3c(NS(C)(=O)=O)cccc3C(=O)N([C@H](C)CO)C[C@H]2C)cc1`, 1.83%.

Broadly, the inhibition is the drop in the measured response relative to a control, in per cent.
